This note sets out measurements from PubChem BioAssay (NCATS).

Structures are written as SMILES. Values without a mark were called inactive. Records with an inconclusive call do not appear. Calls of active or inactive are those of the source. Unless noted, calls come from the whole dose curve; as a rule, active = well fitted curve in the direction sought with a large enough effect; inconclusive = small, poorly fitted or top-dose-only effect, or another doubt; inactive = no such curve, though single readings can be large; an effect the other way counts as inactive or inconclusive.

For test [1], the target named is Lysosomal acid glucosylceramidase (Homo sapiens) (UniProt P04062). The test can be described thus: Glucocerebrosidase-p2 (AID 348; in the data active = potency below about 10 µM; note: potency is the fitted concentration of half-maximal effect). The conditions noted are these: purified GBA, blue fluorogenic substrate, 40 min. The gist of the method:
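Normal human glucocerebrosidase (0.2 nM) with blue fluorogenic substrate (80 uM final) in citrate/phosphate pH 5.9 with 10mM sodium taurocholate, 0.01% tween-20; 40 min RT, NaOH/glycine stop; fluorescence Ex 365/Em 440; AC50 from a titration from 0.6 nM upwards.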

The nature of test [2]: AP1 Signaling Pathway (AID 357; active = well fitted curve in either direction with a large enough effect, not every such curve was filed as active;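 note: ME-180 reporter cells stimulated with EGF at its EC50 level; % is set by controls: 0 for no effect and ±100 for the full control effect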). The conditions noted are these: ME-180 AP-1-bla reporter, EGF-induced, beta-lactamase ratio, 5 h; at 7.69 µM (top of the series) unless noted. A digest of the protocol: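 A ratiometric CCF4 readout (405 nm excitation; 460 and 530 nm emission) quantified AP-1-driven beta-lactamase in ME-180 cells after 5 h with compound and EC50 EGF; AC50 values were derived for activators and inhibitors.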

The target of test [3] is Cytochrome P450 1A2 (Homo sapiens) (UniProt P05177). Kind of test: p450-cyp1a2 (AID 410; calls by dose curve; note: potency is the fitted concentration of half-maximal effect;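 for activity change, negative = inhibition: -100% = full effect of reference inhibitor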). The note with it: recombinant CYP1A2, luciferin-ME demethylation, luminescence; series mostly up to 57 µM. The gist of the method:
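Luminescent demethylation readout: Luciferin-ME (100uM, equal to Km) turned over by 20nM CYP1A2 for 60 min at room temperature after NADPH regeneration addition, following 10 min compound preincubation. Normalization used 57 uM furafylline as full inhibition.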

Test [4] in a line: NFAT Signaling Pathway (AID 444; active = well fitted curve in either direction with a large enough effect, not every such curve was filed as active;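 note: carbachol stimulus at about its EC50 of 1 µM final; % is set by controls: 0 for no effect and ±100 for the full control effect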). The note with it: Jurkat NFAT-bla M1, carbachol, beta-lactamase ratio, 5 h; at 7.69 µM (top of the series) unless noted. A digest of the protocol: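 Jurkat cells carrying an NFAT-driven β-lactamase reporter and co-transfected muscarinic M1 receptor were treated with compound plus carbachol (1 uM final, an EC50 level) for 5 h at 37 °C. CCF4 loading followed for 1 h at RT; 460/530 nm ratio gave %activity.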

Test [5] in a line: Stat Signaling Pathway (AID 446; active = well fitted curve in either direction with a large enough effect, not every such curve was filed as active;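 note: ME-180 cervical cancer cells given 40 pM IL-6 alongside compound; SIE-controlled beta-lactamase reporter measured as 460/530 nm FRET emission ratio; % is set by controls: 0 for no effect and ±100 for the full control effect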). The note with it: ME-180 (cervical carcinoma) SIE beta-lactamase reporter, IL-6 stimulated, 5 h; at 7.69 µM (top of the series) unless noted. A digest of the protocol:
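Emission at 460 and 530 nm (excitation 405 nm) reports SIE-controlled beta-lactamase in ME-180 cells. Cells received compound with 40 pM IL-6 for 5 hrs at 37 C; data scaled between 300 pM IL-6 and 125 nM JAK-inhibitor controls.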

Test [6] concerns the target Glucocorticoid receptor (Homo sapiens) (UniProt P04150). Kind of test: GR-GFP Redistribution (AID 450;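 active = compounds whose dose series gives a full or clear partial fitted curve of increased nuclear translocation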; note: potency is the fitted concentration of half-maximal effect). The conditions noted are these: U2OS GR-GFP nuclear translocation, laser cytometry, 2 h.
Test [7] has the same target. Kind of test: GR-EFC Redistribution (AID 451; calls by dose curve; note: potency is the fitted concentration of half-maximal effect). The conditions noted are these: CHO-K1 GR-EFC translocation, beta-gal luminescence, 2 h. A digest of the protocol:
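CHO-K1 cells stably expressing nuclear-localized β-gal enzyme acceptor and GR fused C-terminally to the enzyme donor fragment; ligand-driven nuclear translocation restores β-gal by complementation. Compounds titrated up to 46 uM final, 2 h at 37 °C; luminescence read.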

Test [8] concerns the target Mitogen-activated protein kinase 10 (Mus musculus) (UniProt Q61831). Kind of test: JNK3 AlphaScreen Assay (AID 530; active = well fitted curve in either direction with a large enough effect, not every such curve was filed as active;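 note: kinase came from lysate of stimulated human HepG2 cells; % is set by controls: 0 for no effect and ±100 for the full control effect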). The conditions noted are these: JNK3 lysate, c-Jun phosphorylation; series mostly up to 57.1 µM. The gist of the method: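 Phosphorylation of biotinylated GST-cJun(1-79) at Ser73 is measured by AlphaScreen proximity luminescence. Enzyme is JNK3 in HepG2 lysates activated with interleukin-1beta and tumor necrosis factor alpha; ATP is 10 uM final.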
Background: Alpha assays give light when donor and acceptor beads are brought close together.

The target in test [9] is 3',5'-cyclic-AMP phosphodiesterase 4B (Homo sapiens) (UniProt Q07343). Kind of test: qHTS Assay for Inhibitors of PDE-IV (AID 607; active = well fitted activation curve with a large enough effect in the main read-out, with a control signal flat, not every such curve was filed as active; note: % of control where 0% means no effect). The conditions noted are these: HEK293 ACTOne CNG channel cells, membrane potential fluorescence; series mostly up to 22.9 µM. The gist of the method:
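The readout is membrane depolarisation from a cAMP-sensing CNG channel, detected with a potential dye at ex 535/em 590. Cells were HEK293-derived (endogenous PDE-IV) at 1000 cells/well, titrated up to 22.9 uM final.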

The target of test [10] is Cytochrome P450 3A4 (Homo sapiens) (UniProt P08684). Kind of test: qHTS Assay for Activators of Cytochrome P450 3A4 (AID 885). Note: nearly all actives have a fitted effect of over 65% in size. The note with it: recombinant CYP3A4, Luciferin-PPXE luminescence, 60 min; series mostly up to 57.1 µM. The gist of the method:
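Activators are scored by enhanced luminescence from CYP3A4 conversion of luciferin-PPXE (25uM, equal to KM) to luciferin, after 60 min at RT with an NADPH-regenerating system.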
(Quantitative high-throughput screening tests each substance at several concentrations.)

The target in test [11] is Dual specificity protein kinase CLK4 (Homo sapiens) (UniProt Q9HAZ1). The test can be described thus: qHTS Assay for Inhibitors of CDC-like Kinase 4 (Kinase-Glo Assay) (AID 1770). Note: nearly all actives have a fitted effect of over 65% in size. Note: potency is the fitted concentration of half-maximal effect. The conditions noted are these: recombinant Clk4, Kinase-Glo ATP depletion luminescence; series mostly up to 66.7 µM. A digest of the protocol:
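25 nM Clk4 with 100 uM RS repeat peptide and 1 uM ATP (final) in Tris pH7.5, 10 mM MgCl2, 4.5 h at room temperature. Remaining ATP measured by Kinase-Glo luciferase luminescence.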

The target is the same in test [12]. The test can be described thus: qHTS Assay for Inhibitors of CDC-like Kinase 4 (ADP-Glo Assay) (AID 1771). Note: nearly all actives have a fitted effect of over 70% in size. Note: potency is the fitted concentration of half-maximal effect. The conditions noted are these: recombinant CLK4, ADP-Glo luminescence; series mostly up to 80 µM. A digest of the protocol: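 ADP production was read by ADP-Glo luminescence after residual ATP depletion, following 1 h room-temperature reaction of 25 nM Clk4, 1 uM ATP and 100 uM RS peptide with MgCl2, EGTA, DTT and Triton X-100.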

For test [13] the target is unchanged. The test can be described thus: qHTS Assay for Inhibitors of CDC-like Kinase 4 (ADP-FP Assay) (AID 1795). Note: nearly all actives have a fitted effect of over 60% in size. Note: potency is the fitted concentration of half-maximal effect. The conditions noted are these: Transcreener ADP fluorescence polarization; series mostly up to 50 µM. The gist of the method:
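Recombinant Clk4 (6.25 nM) phosphorylated 100 uM RS repeat peptide with 1 uM ATP in 25 mM Tris pH 7.5, 10 mM MgCl2, 0.5 mM EGTA, 2.5 mM DTT, 0.01% Triton X-100 for 1 h. ADP was detected by Transcreener ADP2 competitive fluorescence polarization after 30 min at room temperature.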

Test [14] addresses Ubiquitin carboxyl-terminal hydrolase 1 (Homo sapiens) (UniProt O94782). The test can be described thus: Inhibitors of USP1/UAF1: Pilot qHTS (AID 504865).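 Note: rhodamine fluorescence freed from ubiquitin-rhodamine substrate followed over time; top concentration of the series differs between compounds; % is set by controls: 0 for no effect and ±100 for the full control effect; nearly all actives have a fitted effect of over 35% in size.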 The conditions noted are these: purified USP1/UAF1, Ub-rhodamine cleavage fluorescence; series mostly up to 54.9 µM. A digest of the protocol: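 USP1/UAF1 complex at 1 nM preincubated 15 min at room temperature with compound, then Ub-Rho substrate added at 150 nM final. Fluorescence (480/540 nm) read kinetically in 50 mM HEPES pH 7.8, 0.5 mM EDTA, 1 mM TCEP, 0.1 mg/ml BSA, 0.01% Tween-20.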

Test [15] can be described thus: Primary qHTS for small molecule stabilizers of the endoplasmic reticulum resident proteome: Secreted ER Calcium Modulated Protein (SERCaMP) assay (AID 1508630). Note: % is set by controls: 0 for no effect and ±100 for the full control effect. The note with it: SH-SY5Y GLuc-SERCaMP (Gaussia luciferase released on ER calcium loss) secretion, thapsigargin, luminescence; series mostly up to 38.4 µM. A digest of the protocol:
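The SH-SY5Y reporter protocol was run at 3 concentrations up to 38.3 uM (primary) or 11 concentrations (follow-up): 16 h compound, 100 nM thapsigargin for 4 h, then extracellular luciferase luminescence.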

In test [16] the target is Cytochrome P450 3A4 (Homo sapiens) (UniProt P08684). Kind of test: qHTS Assay for Inhibitors and Substrates of Cytochrome P450 3A4 (AID 884). Note: potency is the fitted concentration of half-maximal effect; nearly all actives have a fitted effect of over 50% in size. The note with it: recombinant CYP3A4, Luciferin-PPXE luminescence; series mostly up to 57.1 µM. A digest of the protocol:
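Luminescent readout of luciferin produced by CYP3A4 (20 nM) dealkylation of Luciferin-PPXE, 25 uM (its KM). NADPH-driven reaction ran 60 min at RT after 10 min compound preincubation; data scaled to 57 uM ketoconazole as 100% inhibition.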

Test [17] deals with Cytochrome P450 2C19 (Homo sapiens) (UniProt P33261). Kind of test: qHTS Assay for Inhibitors and Substrates of Cytochrome P450 2C19 (AID 899). Note: potency is the fitted concentration of half-maximal effect; nearly all actives have a fitted effect of over 60% in size. The note with it: recombinant CYP2C19, luciferin-H EGE luminescence; series mostly up to 57.1 µM. A digest of the protocol:
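NADPH-dependent conversion of Luciferin-H EGE (10uM, at KM) by 5nM enzyme in 50mM KPO4, 60 min at 37C following 10 min compound preincubation. Stopped with luciferin detection buffer; luminescence read after 20 min.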

3',5'-cyclic-AMP phosphodiesterase 4B (Homo sapiens), sequence (Q07343 whole entry, looked up): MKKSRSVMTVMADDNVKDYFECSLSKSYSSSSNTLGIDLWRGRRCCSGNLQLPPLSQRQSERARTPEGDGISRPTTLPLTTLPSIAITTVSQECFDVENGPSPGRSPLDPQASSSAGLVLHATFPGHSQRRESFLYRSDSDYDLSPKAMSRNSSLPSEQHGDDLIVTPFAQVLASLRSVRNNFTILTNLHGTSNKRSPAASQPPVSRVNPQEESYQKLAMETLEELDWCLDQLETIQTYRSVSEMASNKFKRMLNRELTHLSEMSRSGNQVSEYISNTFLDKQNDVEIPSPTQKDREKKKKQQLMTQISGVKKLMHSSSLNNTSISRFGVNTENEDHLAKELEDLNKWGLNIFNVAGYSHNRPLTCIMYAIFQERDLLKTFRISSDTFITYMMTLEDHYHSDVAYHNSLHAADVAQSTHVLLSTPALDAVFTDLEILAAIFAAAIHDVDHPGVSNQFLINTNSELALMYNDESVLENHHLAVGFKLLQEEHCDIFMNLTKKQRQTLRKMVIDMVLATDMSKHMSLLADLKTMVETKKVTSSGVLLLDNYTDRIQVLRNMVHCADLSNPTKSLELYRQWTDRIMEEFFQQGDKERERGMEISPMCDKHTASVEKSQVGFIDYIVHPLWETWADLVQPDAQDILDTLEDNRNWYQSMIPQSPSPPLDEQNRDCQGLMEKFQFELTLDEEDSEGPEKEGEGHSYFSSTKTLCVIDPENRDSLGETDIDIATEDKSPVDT
Glucocorticoid receptor (Homo sapiens), sequence (P04150 whole entry, looked up): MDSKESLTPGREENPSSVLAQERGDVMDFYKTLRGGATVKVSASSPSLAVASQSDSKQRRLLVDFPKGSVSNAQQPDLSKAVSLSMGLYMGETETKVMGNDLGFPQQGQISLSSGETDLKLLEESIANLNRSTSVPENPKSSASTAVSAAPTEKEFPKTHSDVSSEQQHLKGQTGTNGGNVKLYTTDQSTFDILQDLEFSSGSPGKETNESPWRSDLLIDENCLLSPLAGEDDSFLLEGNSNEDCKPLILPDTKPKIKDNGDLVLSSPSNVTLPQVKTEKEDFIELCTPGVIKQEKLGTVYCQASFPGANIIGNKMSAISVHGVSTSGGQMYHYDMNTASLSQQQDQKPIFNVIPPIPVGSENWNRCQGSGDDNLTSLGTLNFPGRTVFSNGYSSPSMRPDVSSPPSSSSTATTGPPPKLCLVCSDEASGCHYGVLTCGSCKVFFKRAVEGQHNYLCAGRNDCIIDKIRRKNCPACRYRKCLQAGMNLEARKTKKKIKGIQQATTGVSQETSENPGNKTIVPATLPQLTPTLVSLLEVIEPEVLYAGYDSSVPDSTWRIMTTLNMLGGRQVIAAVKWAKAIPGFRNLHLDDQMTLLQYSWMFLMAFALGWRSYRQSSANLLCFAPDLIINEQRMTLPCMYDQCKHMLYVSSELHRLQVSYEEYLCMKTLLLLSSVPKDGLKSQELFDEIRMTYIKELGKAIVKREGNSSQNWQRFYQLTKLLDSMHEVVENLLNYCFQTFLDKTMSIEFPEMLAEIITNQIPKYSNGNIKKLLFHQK
Lysosomal acid glucosylceramidase (Homo sapiens), sequence (P04062 whole entry, looked up): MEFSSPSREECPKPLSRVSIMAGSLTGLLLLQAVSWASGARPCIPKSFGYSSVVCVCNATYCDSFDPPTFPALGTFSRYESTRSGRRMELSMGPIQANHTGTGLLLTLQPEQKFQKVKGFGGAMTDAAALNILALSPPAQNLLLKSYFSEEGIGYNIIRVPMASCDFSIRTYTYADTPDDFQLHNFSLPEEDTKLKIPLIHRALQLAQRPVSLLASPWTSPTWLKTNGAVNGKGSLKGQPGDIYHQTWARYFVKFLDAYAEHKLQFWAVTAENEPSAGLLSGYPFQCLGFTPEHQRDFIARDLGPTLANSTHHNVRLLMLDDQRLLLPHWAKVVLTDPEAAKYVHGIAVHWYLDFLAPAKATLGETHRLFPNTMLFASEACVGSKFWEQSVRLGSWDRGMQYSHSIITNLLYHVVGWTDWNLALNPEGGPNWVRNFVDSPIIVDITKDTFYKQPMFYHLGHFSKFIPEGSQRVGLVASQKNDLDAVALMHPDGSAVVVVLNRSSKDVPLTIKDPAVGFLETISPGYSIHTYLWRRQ
Dual specificity protein kinase CLK4 (Homo sapiens), sequence (Q9HAZ1 whole entry, looked up): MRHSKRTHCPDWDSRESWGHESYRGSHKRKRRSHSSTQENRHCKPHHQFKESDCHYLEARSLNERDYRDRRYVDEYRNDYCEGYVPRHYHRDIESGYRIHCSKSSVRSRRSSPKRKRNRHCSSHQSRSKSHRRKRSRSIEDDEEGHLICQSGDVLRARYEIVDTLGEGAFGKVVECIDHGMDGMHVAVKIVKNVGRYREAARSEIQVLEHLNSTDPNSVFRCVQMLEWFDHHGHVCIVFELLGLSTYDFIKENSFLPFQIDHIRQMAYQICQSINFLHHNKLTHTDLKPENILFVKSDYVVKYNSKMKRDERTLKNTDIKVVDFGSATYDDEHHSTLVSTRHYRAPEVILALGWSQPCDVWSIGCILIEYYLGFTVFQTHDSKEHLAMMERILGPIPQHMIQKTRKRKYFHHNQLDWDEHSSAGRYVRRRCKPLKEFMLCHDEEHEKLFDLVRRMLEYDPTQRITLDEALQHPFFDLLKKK
Cytochrome P450 1A2 (Homo sapiens), sequence (P05177 whole entry, looked up): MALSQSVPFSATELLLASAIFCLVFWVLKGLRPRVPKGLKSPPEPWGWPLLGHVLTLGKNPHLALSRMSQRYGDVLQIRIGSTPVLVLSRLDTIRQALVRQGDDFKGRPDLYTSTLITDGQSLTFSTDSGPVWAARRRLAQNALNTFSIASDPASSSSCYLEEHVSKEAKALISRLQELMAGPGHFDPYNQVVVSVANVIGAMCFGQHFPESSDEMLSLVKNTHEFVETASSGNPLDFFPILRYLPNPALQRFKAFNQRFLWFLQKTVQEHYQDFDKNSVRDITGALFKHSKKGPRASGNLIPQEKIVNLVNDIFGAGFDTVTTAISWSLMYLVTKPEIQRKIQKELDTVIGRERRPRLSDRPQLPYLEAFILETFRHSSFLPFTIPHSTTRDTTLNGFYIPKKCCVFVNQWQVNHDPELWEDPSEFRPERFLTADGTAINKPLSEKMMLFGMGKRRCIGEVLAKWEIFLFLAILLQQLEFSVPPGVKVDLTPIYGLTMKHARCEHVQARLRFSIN
Cytochrome P450 3A4 (Homo sapiens), sequence (P08684 whole entry, looked up): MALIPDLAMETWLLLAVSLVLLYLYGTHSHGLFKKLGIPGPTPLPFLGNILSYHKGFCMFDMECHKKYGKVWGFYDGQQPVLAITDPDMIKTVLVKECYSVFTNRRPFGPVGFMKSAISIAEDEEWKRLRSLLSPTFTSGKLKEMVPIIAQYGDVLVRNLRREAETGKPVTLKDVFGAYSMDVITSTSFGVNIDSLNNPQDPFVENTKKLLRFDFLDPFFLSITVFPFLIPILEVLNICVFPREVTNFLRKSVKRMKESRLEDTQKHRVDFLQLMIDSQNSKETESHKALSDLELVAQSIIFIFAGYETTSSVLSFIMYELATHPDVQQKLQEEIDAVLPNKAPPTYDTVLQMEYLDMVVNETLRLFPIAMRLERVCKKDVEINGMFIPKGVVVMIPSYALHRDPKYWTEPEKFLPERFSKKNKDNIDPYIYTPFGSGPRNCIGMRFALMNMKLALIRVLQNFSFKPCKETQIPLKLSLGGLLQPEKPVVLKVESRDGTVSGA
Ubiquitin carboxyl-terminal hydrolase 1 (Homo sapiens), sequence (O94782 whole entry, looked up): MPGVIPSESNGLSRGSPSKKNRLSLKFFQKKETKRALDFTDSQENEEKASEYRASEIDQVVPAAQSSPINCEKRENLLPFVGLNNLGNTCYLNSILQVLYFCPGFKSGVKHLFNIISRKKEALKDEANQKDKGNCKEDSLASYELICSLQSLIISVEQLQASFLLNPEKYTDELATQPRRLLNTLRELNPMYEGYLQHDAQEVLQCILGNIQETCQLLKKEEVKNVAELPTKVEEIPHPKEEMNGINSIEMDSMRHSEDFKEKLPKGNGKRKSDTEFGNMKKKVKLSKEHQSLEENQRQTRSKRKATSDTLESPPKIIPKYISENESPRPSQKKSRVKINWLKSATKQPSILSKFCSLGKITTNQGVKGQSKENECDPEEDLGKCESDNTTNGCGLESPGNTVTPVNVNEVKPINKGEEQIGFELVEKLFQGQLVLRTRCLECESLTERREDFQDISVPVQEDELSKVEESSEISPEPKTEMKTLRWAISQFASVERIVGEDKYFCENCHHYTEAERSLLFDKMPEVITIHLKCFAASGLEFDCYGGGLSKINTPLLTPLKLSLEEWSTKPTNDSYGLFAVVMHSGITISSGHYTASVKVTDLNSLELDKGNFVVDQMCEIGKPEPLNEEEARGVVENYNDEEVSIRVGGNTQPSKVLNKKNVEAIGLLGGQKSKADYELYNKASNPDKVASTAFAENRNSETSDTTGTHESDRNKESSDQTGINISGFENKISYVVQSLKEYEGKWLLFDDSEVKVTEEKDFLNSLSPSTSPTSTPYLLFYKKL
Cytochrome P450 2C19 (Homo sapiens), sequence (P33261 whole entry, looked up): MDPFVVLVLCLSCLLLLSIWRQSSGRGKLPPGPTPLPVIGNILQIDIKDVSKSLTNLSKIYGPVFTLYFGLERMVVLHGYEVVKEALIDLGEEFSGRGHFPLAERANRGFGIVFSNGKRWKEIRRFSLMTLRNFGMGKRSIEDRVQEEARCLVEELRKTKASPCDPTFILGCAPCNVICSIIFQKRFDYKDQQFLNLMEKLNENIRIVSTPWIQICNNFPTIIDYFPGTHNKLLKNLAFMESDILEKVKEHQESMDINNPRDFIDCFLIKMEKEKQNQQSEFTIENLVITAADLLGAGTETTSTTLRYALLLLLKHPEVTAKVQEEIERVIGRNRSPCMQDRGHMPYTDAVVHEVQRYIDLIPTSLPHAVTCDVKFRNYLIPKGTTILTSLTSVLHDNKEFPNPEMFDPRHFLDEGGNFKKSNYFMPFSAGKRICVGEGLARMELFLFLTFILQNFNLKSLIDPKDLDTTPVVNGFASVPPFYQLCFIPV

Take `N#CCCn1c(=O)c(-c2cc(F)cc(F)c2)nc2cnc(N3CCOCC3)nc21`: the Potency is above 11.4 µM in [1], 3.16 µM (active) in test [3], above 9.22 µM in test [6] and above 46 µM in [7]. The activity change, negative = inhibition in test [2] was 2.2%; in test [4] it was 20.1%. Moreover, in test [5], the activity, negative = inhibition was 12.6%. Besides, the Potency entry in [8], in [9], in [10], in [11], in test [12] and in test [13] was “inactive” each time. Moreover, in [14], the Potency entry was “inactive”. The result in test [15] was inactive.
As to `Cc1cnc(CNc2ccnc(-c3ccccc3C)n2)cn1`, the Potency in [1] was above 11.4 µM; in test [3] it was 12.6 µM (active); in test [6], above 46 µM; in test [7], above 46 µM. Moreover, the activity change, negative = inhibition is 3.37% in test [2] and -3.78% in test [4]. For the same compound, the activity, negative = inhibition in [5] was -1.97%. For the same compound, the Potency entry in [8], in test [9], in [10], in [11], in test [12] and in test [13] was “inactive” in each case. Moreover, the Potency entry in [14] was “inactive”. Also, in [15], the result was inactive.
Consider `COc1ccc(-c2nc3cnc(OC)nc3n(C)c2=O)cc1`, for which the Potency in [1] was above 11.4 µM; in test [3], 2.51 µM (active); in test [6], above 9.22 µM; in test [7], above 46 µM. For the same compound, the activity change, negative = inhibition was 8.21% in [2] and -0.516% in test [4]. Besides, the activity, negative = inhibition in test [5] was 15.6%. Besides, the Potency entry in test [8], in test [9], in test [10], in [11], in test [12] and in test [13] was “inactive” throughout. Further, the Potency entry in [14] is “inactive”. In test [15], the result was inactive.
On to `CNc1ncncc1-c1ccccc1C(F)(F)F`, for which the Potency is above 11.4 µM in test [1], above 46 µM in [6], above 46 µM in test [7] and 0.794 µM (active) in test [16]. In addition, the activity change, negative = inhibition in test [2] was 2.43%; in test [4] it was 11.4%. Further, the Potency entry in test [3], in [8], in test [9], in [10], in test [11] and in test [12] was “inactive” throughout. Besides, the Potency entry in [13] and in test [14] was “inactive” in each case. Moreover, the activity, negative = inhibition in test [5] was 22.6%. Also, in test [15], the result was inactive.
For `COc1ncc2nc(-c3ccc(F)cc3)c(=O)n(Cc3ccc(F)cc3)c2n1`, the Potency in test [1] is above 11.4 µM; in [3], 1.58 µM (active); in [6], above 9.22 µM; in test [7] it was above 46 µM; in [16], 3.16 µM (active). Further, the activity change, negative = inhibition in test [2] was 1.72%; in [4], -1.74%. The activity, negative = inhibition in [5] was -13.2%. The Potency result in test [8], in test [9], in [10], in test [11], in [12] and in [13] was “inactive” throughout. Also, the Potency entry in [14] was “inactive”. The result in test [15] was inactive.
On to `N#Cc1cccc(-c2nccc(-n3ccnc3)n2)c1`, for which the Potency in test [1] is above 11.4 µM; in test [3] it was 0.2 µM (active); in test [6], above 46 µM; in [7] it was above 46 µM; in test [16] it was 2.51 µM (active); in test [17], 7.94 µM (active). Also, the values for the Potency in test [11], in [12] and in test [13] were 8.91 µM (active), 10 µM (active) and 12.6 µM (active), respectively. For the same compound, the activity change, negative = inhibition is 10.7% in test [2] and 10.9% in test [4]. For the same compound, in [5], the activity, negative = inhibition is 4.18%. Moreover, the Potency result in [8], in test [9], in [10] and in test [14] was “inactive” throughout. Also, the outcome in test [15] was inactive.
